Data reported in the supplement of paper PMC10338343.
± gives the standard deviation.

Each sequence was assayed on MILI (PIWIL2) piRISC loaded with piRNA #1 (26 nt) (assay: pre-steady-state target cleavage rate (min^-1); guide: piRNA #1 5'p-UGAGGUAGUAGGUUGUAUAGUAUCCA; MIWI and MILI are mouse PIWI proteins and EfPiwi is from a freshwater sponge; tags in brackets are library labels; higher = faster piRNA-guided slicing of the target). Settings: auxiliary factor: 500 nM mouse GTSF1.
Summary of the method: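 In HEPES–potassium acetate buffer at 33 °C, […] transcribed, DNA-blocked target RNA library was mixed with 1 nM active affinity-purified piRISC carrying one synthetic guide, with or without 500 nM GTSF1 partner protein, for 0–8 or 0–960 min. Uncleaved targets were sequenced and normalised to depth and to weakly complementary targets; three trials were pooled and k3 was capped at 0.0001 min^-1. The pre-steady-state cleavage rate followed from a burst-and-steady-state fit.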
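Further: 1 nM active piRISC with 0.1 nM target library at 33 °C single turnover.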

Sequence	pre-steady-state target cleavage rate
GGAGACCUUACUUAACAACCUACUACCUCA	0.101 ± 0.016
GGAGACCUAUCUAUACAACCUACUAGCUGA	0.00493 ± 0.0036
GGAGACCUAUGAAUACAACCUACUCACCUCA	0.004 ± 0.0026
GGAGACCAUACUAUACAACCUACUACGUCA	0.116 ± 0.017
GGAGACCUAUGAUAUGUACGUACUACCUGA	< 0.0001
GGAGACCUAACUAUAGAAGCUACUACCUCA	0.156 ± 0.029
GGAGACCUAACUAUACAACCUACUUGCUCA	0.18 ± 0.062
GGAGACCUAUGUAACAACCUACUACCUCA	0.0402 ± 0.0057
GGAGAGCAUACUAUAGAACCUACUACCUCA	0.142 ± 0.012
GGAGAGGAUACUAUACUACCUACUAGCUCA	0.0852 ± 0.013
GGAGACCUAACUUUACAACCUACUACCUGA	0.0891 ± 0.041
GGAGACCUAUGUAUACAACCUACUACCUA	0.044 ± 0.0064
GGAGACCUUACUAUACUACCUACUUCCUCA	0.119 ± 0.019
GGAGACCUAUCUAUACAACGUAGUACCUCA	0.00772 ± 0.0031
GGAGACCAUAGUAUUCAACCUACUACCUCA	0.11 ± 0.013
GGAGACCUAACUAUAGAACCUACUACCUCA	0.131 ± 0.021
GGAGACCUAUGAUAUGAACCUACUACACUCA	< 0.0001
GGAGUCGUUACUAUACAACCUACUACCUCA	0.158 ± 0.011
GGAGUGGAAACUAUUCAACCUACUACCUCA	0.192 ± 0.017
GGAGACCUAUGUAUCCAACCUACUACCUCA	0.0333 ± 0.005

Sequence	pre-steady-state target cleavage rate
GGAGACCUAUGAUAACAACCUUCUACCUCA	0.0024 ± 0.0021
GGAGUGGAUACUAUAGAACCUAGUACCUCA	0.00269 ± 0.0022
GGAGACCUAUGAUAUGAACCUAGAUGGAGA [g9:g14:cont:t1A]	< 0.0001
GGAGACCUAUGAUAUGUUCCUACUACGUGA	< 0.0001
GGAGACCUAUGUAUACAACCUACUACCUCU [g2:g19:cont:t1U]	0.0508 ± 0.0069
GGAGACCUAUGUAUACAACCUACUACCGUCA	0.0528 ± 0.0094
GGAGACCUUAGUAUAGAACCUACUACCUCA	0.0876 ± 0.013
GGAGACCAUACUAUUCAACCUACAACCUCA	0.185 ± 0.021
GGAGACCUAACUAUACAACGUACUACCUGA	0.00576 ± 0.0041
GGAGACCUAACAAUUCAACCUACUACCUCA	0.0406 ± 0.013
GGAGACCUAUGAUAUGUUGCUACUACCUCU [g2:g11:cont:t1U]	< 0.0001
GGAGACCUAUGAUAUCAACCUAGUACCUGA	< 0.0001
GGAGACCUAUGUAUACAACCUACUUCGUCA	0.0106 ± 0.0032
GGAGACCUAUGAUUACAACCUCACUACCUCA	0.00291 ± 0.0027
GGAGACCUUACUAUACUACCUACUACGUCA	0.0704 ± 0.01
GGAGACCUAUGUAUACUACCUACUAGCUCA	0.0108 ± 0.0031
GGAGACCUAUCUAUACAACCUACAUACCUCA	0.113 ± 0.015
GGAGACGAUACUUUAGAACCUACUACCUCA	0.16 ± 0.01
GGAGACCUAACUAUAGUACCUACUACCUCA	0.122 ± 0.022
GGAGACCUAUGAAUACUAGCUACUACCUCA	0.00307 ± 0.002
